# Compound activity as filed in PubChem BioAssay.
# DT40 TDP1 no CPT = qHTS for Inhibitors of human tyrosyl-DNA phosphodiesterase 1 (TDP1): qHTS in cells in absence of CPT | DT40 Tdp1-/- hTDP1 cells, no CPT, ATP luminescence, 48 h | Potency, µM (top dose mostly 46.2 µM), inactives show top-dose activity change, negative = growth inhibition, hits mostly inhibitors | 420,000 compounds, 15% hits | AID 686978, 2013; also: potency is read from the fitted curve at half-maximal effect; nearly all actives have a fitted effect of over 55% in size
#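 No-CPT arm: Tdp1-/-;hTDP1 DT40 cells (400/well) plus compounds, incubated ≥48 hr at 37 °C. Readout CellTiter-Glo luminescence.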
# TDP1 inh = blocks human tyrosyl-DNA phosphodiesterase 1 | Q9NUW8 | recombinant TDP1, AlphaScreen DNA substrate cleavage | Potency, µM (titrated, usually from 130 µM), inactives show top-dose activity change, negative = inhibition, actives largely listed as inhibitors | 350,000 compounds, 0.28% hits | AID 485290; also: potency is read from the fitted curve at half-maximal effect; nearly all actives have a fitted effect of over 40% in size
# Target sequence (Q9NUW8 whole entry, looked up): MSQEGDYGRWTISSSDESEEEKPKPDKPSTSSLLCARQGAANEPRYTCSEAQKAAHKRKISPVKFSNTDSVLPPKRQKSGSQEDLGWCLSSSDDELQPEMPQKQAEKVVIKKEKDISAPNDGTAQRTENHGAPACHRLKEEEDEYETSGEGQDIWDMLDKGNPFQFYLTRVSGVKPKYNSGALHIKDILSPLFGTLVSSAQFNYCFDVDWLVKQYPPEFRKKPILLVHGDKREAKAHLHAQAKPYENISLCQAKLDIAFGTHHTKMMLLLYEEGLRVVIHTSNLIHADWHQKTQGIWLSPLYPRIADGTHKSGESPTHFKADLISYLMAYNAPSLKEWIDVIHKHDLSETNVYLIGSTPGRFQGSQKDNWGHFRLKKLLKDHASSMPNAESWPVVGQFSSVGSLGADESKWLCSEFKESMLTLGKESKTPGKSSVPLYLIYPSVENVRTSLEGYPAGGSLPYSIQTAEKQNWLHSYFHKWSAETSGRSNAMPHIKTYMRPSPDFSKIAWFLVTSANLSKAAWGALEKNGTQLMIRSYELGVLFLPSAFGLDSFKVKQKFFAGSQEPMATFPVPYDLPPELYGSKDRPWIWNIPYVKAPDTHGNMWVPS
#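 Signal: AlphaScreen proximity between streptavidin donor and anti-FITC acceptor beads on intact substrate. Reaction: Tdp1 1 nM, substrate 15 nM final, 5 min RT after 15 min compound preincubation.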
# Giardia killer = Giardia lamblia killing; Giardia lamblia trophozoite viability; activity change, % at 7.66 µM, hits read low; 340,000 compounds, 0.15% hits; in the data active = activity change below about -80%; inconclusive = between about -30% and that limit;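 also: parasites exposed to compound for two days anaerobically before the ATP read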
#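 Trophozoites 100 cells/well + cpd; 48 hrs, 37 deg C, anaerobic. ATPLite 1-Step added, 15-30 min RT, luminescence read (ATP-based viability).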
# IL-1B inflam inh = inflammasome signaling inhibition, IL-1 beta readout | THP-1 LPS/ATP IL-1B secretion, AlphaLISA, 16 h; active compounds read low | 360,000 compounds, 4.7% hits | activity change, % at 57.5 µM; in the data active = activity change below about -50%; inconclusive = mostly about -30% to -49%
#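 THP-1 cells pretreated 1 hr with compounds (up to 57.5 uM final), then stimulated with LPS (250 ng/mL final) plus ATP (1.25 mM final); secreted IL-1B measured by AlphaLISA after 16 hr, decreased signal indicating inhibition.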
# ELG1 repair inh = blocks ELG1-dependent DNA repair in HEK293T cells | HEK293T ELG1-luciferase reporter, luminescence, 16 h; DNA damage induced by 5-fluorouridine | Potency, µM (doses to about 46.1 µM), inactives show at the highest dose activity change, negative = inhibition, most hits filed as inhibitors | 330,000 compounds, 2.3% hits; also: potency is read from the fitted curve at half-maximal effect; nearly all actives have a fitted effect of over 55% in size
#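 In this reporter screen, reduction of luminescence relative to DMSO vehicle indicated activity. Compounds and 5-fluorouridine were added together to 2,000 cells per well, incubated for 16 hr at 37 °C, then developed with ONE-Glo.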
# DT40 TDP1 CPT = DT40-hTDP1 cell growth loss with CPT. chicken DT40 Tdp1-/-;hTDP1 cells + 20 nM CPT, ATP luminescence, 48 h. Potency, µM (highest dose often 46.2 µM), for the others: at the highest dose activity change, negative = growth inhibition, actives largely listed as inhibitors. 420,000 compounds, 12% hits. AID 686979; also: potency is read from the fitted curve at half-maximal effect; nearly all actives have a fitted effect of over 55% in size
#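 Cell growth measured by CellTiter-Glo luminescence after a minimum 48 h, 37 C compound exposure with 20 nM CPT in Tdp1-knockout DT40 cells stably expressing hTDP1, seeded 400/well; qHTS titration format.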
# The depositor's hits bear a star; u = inconclusive; x = no result shown; ! = a repeat was not active; [ ] = remark or other dose. In the library only some 19% were active in any assay of this set; here they are far more common. Unless noted, calls follow the shape of the dose curve; as a rule, active = well fitted curve in the direction sought with a large enough effect; inconclusive = small, poorly fitted or top-dose-only effect, or another doubt; inactive = no such curve, though single readings can be large; an effect the other way counts as inactive or inconclusive. % is scaled to controls: 0 for no effect and ±100 for the full control effect.
SMILES,DT40 TDP1 no CPT,TDP1 inh,Giardia killer,IL-1B inflam inh,ELG1 repair inh,DT40 TDP1 CPT
C/C=C1/C[C@@H](C)[C@](O)(CO)C(=O)OCC2=CCN3CC[C@@H](OC1=O)C23 (stereo not given in full),u,0%,x,x,x,u
CCOc1ccccc1NC(=O)c1sc2nc3c(cc2c1N)CN(Cc1ccccc1)CC3,23µM*,10%,x,x,x,16µM*
N#Cc1cc2c(nc1SCC(=O)Nc1ccc(OC(F)(F)F)cc1)C1CCN2CC1,18µM*,2%,x,x,x,u
Cc1ccccc1S(=O)(=O)N(C)C[C@@H]1OCc2ccccc2-c2c(n(C)c3ccccc23)C(=O)N([C@H](C)CO)C[C@@H]1C,21µM*,x,x,-9,x,16µM*
NC1(c2ccccc2)CCCCC1,u,x,x,x,x,-21%[92.5 µM]
COC(=O)C1=C(c2ccccc2OCc2ccccc2)C[C@@H]2CC[C@H]1N2C(=O)NCc1ccc(C(F)(F)F)cc1,u,0%,32,u,-28%,u
CN1C2CCC1CC(C(=O)OC(CO)c1ccccc1)C2 (stereo not given),1%[9.04 µM],2%,x,x,x,9%[9.04 µM]
O=C(CF)N(O)c1ccc(C=Cc2ccccc2)cc1,0.026µM*,x,-11,-28,x,0.13µM*
CC1=CC(=O)NP(=O)(Oc2ccc3ccccc3c2)N1 (stereo not given),10µM*,6%,5,24,u,9.2µM*
CNC(=O)c1cccn(Cc2cc(C(F)(F)F)cc(C(F)(F)F)c2)c1=O,u,-5%,-13,49,6.5µM*,u
CCCCCC(=O)N[C@@H](c1ccccc1)[C@@H](O)C(=O)O[C@H]1C[C@@]2(O)[C@@H](OC(=O)c3ccccc3)C3[C@](C)(C(=O)[C@H](O)C(=C1C)C2(C)C)[C@@H](OC1OCC(O)C(O)C1O)C[C@H]1OC[C@@]31OC(C)=O (stereo not given in full),0.58µM*,x,16,44,-13%,1.2µM*
O=C1NC(=S)SC1=Cc1ccc(N(CCCl)CCCl)cc1,16µM*,x,5,-19,x,13µM*
CC(=O)OCOCC(=O)OCO[P+](=O)C(OCOC(C)=O)c1cc([N+](=O)[O-])ccc1Oc1ccc(Br)cc1 (stereo not given),x,1%,x,x,x,x
COc1ccc(C(c2nnnn2-c2c(C)cccc2C)N2CCC(n3c(=O)[nH]c4ccccc43)CC2)cc1 (stereo not given),9.2µM*,x,x,-92*,x,8.2µM*
CC(C)CCNC(=O)c1c(N)n(CC2CCCO2)c2nc3ccccc3nc12 (stereo not given),29µM*,-2%,0,u,u,26µM*
CCN(CC)c1ccc(/C=C2/C(=O)NC(=O)N(CC3CCCO3)C2=O)cc1 (stereo not given),-27%,-1%,-3,-5,11%,-24%
NS(=O)(=O)c1cccc(N2CCNCC2)c1,-17%,3%,-2,-6,6%,30%
NC(=O)c1ccc(N)nc1,4.1µM*,2%,6,8,x,5.8µM*
COc1cc(/C=C/c2nc3ccccc3c(=O)n2-c2cccc(O)c2)ccc1O,18µM*,u,9,-23,u,u
COC(=O)C1=C(c2ccc(Cl)c(C(F)(F)F)c2)C[C@@H]2CC[C@H]1N2C(=O)NCCOc1ccc(OC)cc1,u,-13%,13,-63*,u,u
CCOc1ccc(/C=C2/C(=O)NC(=O)N(CCc3ccc(F)cc3)C2=O)cc1,9%,2%,-4,4,-3%,6%
COc1ccc(NC(=O)N2CC3(CCN(C(=O)Oc4ccccc4)CC3)C2)cc1,-30%,x,x,x,x,-7%
CC12CCC3C(CCC4(O)CC(O)CCC34C=NO)C1(O)CCC2C1=COC(=O)C1 (stereo not given),8.2µM*,x,-6,-104*,x,16µM*
O=C(/C=C/c1ccccc1)C1C(=O)c2ccccc2C1=O,4.6µM*,3%,u,1,u,3.7µM*
COC(=O)c1sc(NC(=O)/C=C/c2ccc(OC)c(OC)c2)c(C(=O)OC)c1C,u,0%,x,x,x,-9%
SMILES,DT40 TDP1 no CPT,TDP1 inh,Giardia killer,IL-1B inflam inh,ELG1 repair inh,DT40 TDP1 CPT
CCOC(=O)[C@]12Cc3cc(OC)ccc3[C@H]1N(C1CCCCC1)C(=O)c1ccccc12,2.3µM*,x,x,-122*,x,2.1µM*
CN(C)NC(=O)CCC(=O)O,x,3%,x,x,x,x
OC1/C(=C/c2ccccc2F)N2CCC1CC2 (stereo not given),-5%,8%,-2,2,-3%,4%
CCN(CC)C(=O)Oc1nnc(SC(C)C)n1-c1ccc(Cl)c(Cl)c1,23µM*,4%,-12,-21,u,u
CCCCCCCCCCCCCC(=O)O[C@@H]1[C@@H](C)[C@@]2(O)[C@@H](C=C(CO)C[C@@]3(O)C(=O)C(C)=C[C@@H]23)C2C(C)(C)[C@@]21OC(C)=O (stereo not given in full),x,5%[56.1 µM],x,x,x,x
Cn1cccc1/C=C1\C(=O)NC(=O)N(Cc2ccccc2)C1=O,2.1µM*,5%,9,39,u,5.8µM*
COCC(C)N(C(=O)CCl)c1c(C)csc1C (stereo not given),-17%,10%,x,x,x,10%
CCC1=CCN(CCc2c(C)[nH]c3ccccc23)CC1,0.58µM*,x,2,-8,x,2%
C[C@H](CCC(=O)O)C[C@H](C)C[C@H](C)C(=O)/C=C(\O)[C@H](C)C[C@H](C)C/C=C/[C@@H](C)[C@@H](O)[C@@H](C)[C@@H](O)C[C@@H]1CC[C@@](C)([C@H]2CC[C@@](C)([C@@H](C)O)O2)O1,x,2%,x,x,x,x
Cc1ccc(N2C(=O)NC(=O)/C(=C/c3ccoc3)C2=O)cc1,u,3.2µM*,2,x,3%,-17%
C/C=C(\C)C(=O)OC1CC(OC(C)=O)[C@@]2(C(=O)OC)COC3C2[C@@]12CO[C@](O)(C(=O)OC)C2[C@](C)(C12OC1(C)C1CC2OC2OC=C[C@]21O)C3O (stereo not given in full),-6%,5%[56.1 µM],x,x,x,9%
